This is a sample that favours compounds with a hit; in the whole collection about 1.9% have one here.
GSTO1 inh: inhibitors of recombinant GSTO1, primary screen, counter-screen for RBBP9 inhibitor project, biochemical, fluorescence polarization | inhibition, % at 5.96 µM | Glutathione S-transferase omega-1 (Homo sapiens), P78417 | 300,000 compounds, 1.1% hits | AID 1974, 2009 | activity-based probe fluorescence polarization;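 active = inhibition above the campaign mean inhibition plus 3 SD, cut at about 35% in these data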;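 also: 0% = GSTO1-1 with DMSO and 100% = wells lacking GSTO1-1 enzyme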
Fam108B inh: mouse Fam108B serine hydrolase inhibitors, primary screen, counter-screen for RBBP9 inhibitor project, biochemical, fluorescence polarization. AID 1947, 2009. recombinant Fam108B, FP-Rh probe fluorescence polarization. inhibition, % at 9.51 µM. 300,000 compounds, 0.33% hits;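 active = inhibition above the screen mean inhibition plus 3 SD, computed separately per campaign, cut at about 18% in these data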;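 also: inhibitors lower polarization as less probe binds the enzyme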
LYPLA1 counter: LYPLA1 inhibitors, primary screen, counter-screen for PME1 inhibitor project, biochemical, fluorescence polarization, FP-Rh probe ABPP. recombinant LYPLA1. AID 2174, 2009. Acyl-protein thioesterase 1 (Homo sapiens), O75608. 320,000 compounds, 0.16% hits. inhibition, % at 5.9 µM;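 active = inhibition above the mean of all tested compounds plus 3 SD, set per campaign, cut at about 14% in these data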;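 also: inhibitors block serine hydrolase probe labeling of LYPLA1 so polarization falls; 0% = enzyme with DMSO and 100% = wells lacking LYPLA1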
LYPLA2 counter: LYPLA2 inhibitors, primary screen, counter-screen for PME1 inhibitor project, biochemical, fluorescence polarization, FP-Rh probe ABPP. 320,000 compounds, 0.38% hits. inhibition, % at 5.9 µM. recombinant LYPLA2;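 active = inhibition above the screen-wide mean plus 3 SD, limit set per campaign, cut at about 26% in these data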;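 also: 0% = LYPLA2 with DMSO and 100% = wells lacking LYPLA2 enzyme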
PREPL inh: PREPL enzyme inhibitors, primary screen, biochemical, fluorescence polarization. Prolyl endopeptidase-like (Homo sapiens), Q4J6C6. 320,000 compounds, 0.68% hits. recombinant PREPL, fluorescence polarization activity-based probe. inhibition, % at 5.96 µM; in the data active = inhibition above about 43%;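 also: 0% = enzyme with DMSO and 100% = wells lacking enzyme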
PME-1 inh: PME-1 inhibitors via competitive probe labeling, primary screen, biochemical, fluorescence polarization, FP-Rh probe, HTS; Protein phosphatase methylesterase 1 (Homo sapiens), Q9Y570; recombinant PME-1; inhibition, % at 5.9 µM; 320,000 compounds, 0.53% hits; AID 2130, 2009;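 active = inhibition above the campaign mean of all compounds plus 3 SD, cut at about 26% in these data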;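 also: competitive labeling of PME-1 active site by serine hydrolase directed probe; 0% = PME-1 with DMSO and 100% = wells lacking PME-1 enzyme; inhibitors block probe labeling so polarization falls and inhibition rises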
Target sequence (Q9Y570 whole entry, looked up): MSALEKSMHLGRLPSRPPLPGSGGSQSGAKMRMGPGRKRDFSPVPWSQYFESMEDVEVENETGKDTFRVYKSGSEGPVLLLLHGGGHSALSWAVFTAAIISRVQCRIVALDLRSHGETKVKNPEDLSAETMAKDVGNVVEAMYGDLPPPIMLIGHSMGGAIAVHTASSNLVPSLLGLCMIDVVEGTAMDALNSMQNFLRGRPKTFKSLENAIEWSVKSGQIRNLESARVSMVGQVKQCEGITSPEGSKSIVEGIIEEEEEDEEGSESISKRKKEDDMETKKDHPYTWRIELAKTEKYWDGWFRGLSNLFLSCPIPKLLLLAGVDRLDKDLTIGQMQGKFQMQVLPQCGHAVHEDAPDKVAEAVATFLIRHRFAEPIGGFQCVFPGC
Numbers without * were called inactive; · = no result shown; ! = a repeat was not active.

SMILES	GSTO1 inh	Fam108B inh	LYPLA1 counter	LYPLA2 counter	PREPL inh	PME-1 inh
Cc1ccc(CN(C)C(=O)c2cc(S(=O)(=O)N3CCOCC3)ccc2F)o1	·	·	·	·	7	·
Clc1ccc2nc(CN3CCCc4ccccc43)cn2c1	1	4	-2	1	67*	3
CCc1nc(Nc2ccc3c(c2)OCO3)c2oc3ccccc3c2n1	5	3	5	8	25	31*
COc1ccc(/C=C2\SC(=S)N(CC3CCCO3)C2=O)cc1 (stereo not given)	14	-4	0	6	-7	3
COc1ccc(N2CSC3=C(C#N)C(c4cc(OC)c(OC)cc4OC)CC(=O)N3C2)c(OC)c1 (stereo not given)	39*	9	-6	0	24	1
Cc1cccc(N(Cc2ccccc2)C(=O)CN2C(=O)NC3(CCCCC3C)C2=O)c1 (stereo not given)	·	·	0	-3	8	-3
CN(C)c1ccc(CNC(=O)CN(C)S(=O)(=O)c2cccc3cccnc23)cc1	-5	-2	1	-2	4	33*
O=C(Nc1ccc(N2CCN(c3ccc(C(F)(F)F)cn3)CC2)nc1)c1cccs1	1	0	-1	-6	10	4
O=C(CCc1nnc(C2CCCCC2)o1)NCCCOc1cccnc1	0	0	0	-9	-7	2
COc1ccccc1NS(=O)(=O)c1cc(NC(=O)c2cccs2)ccc1N1CCCC1	-9	7	-15	-7	4	-14
CC1CCCC(NC(=O)NC(=O)CCl)C1C (stereo not given)	99*	0	-1	3	3	11
COc1ccc(CCN(C)C(=O)c2ccc3c(=O)n4c(nc3c2)CCCCC4)cc1OC	·	·	·	·	10	·
Cc1ccc(S(=O)(=O)N2CCN(C(=O)COC(=O)CCCOc3ccccc3)CC2)c(C)c1	·	·	2	1	25	8
CC(C)(CC(=O)O)CC(=O)NCc1c(Cl)cccc1Sc1ccc(Cl)cc1	37*	-3	3	-1	-4	1
O=C(CCCN1C(=O)C(c2ccccc2)Oc2cccnc21)NCCc1ccc(Cl)cc1 (stereo not given)	-2	7	0	2	-15	-2
CCN(CC)c1ccc(C2Nc3cccc4cccc(c34)N2)cc1	27	9	-5	-4	-1	10
CC(C(=O)NCC1CCCCC1)N1CCN(S(=O)(=O)/C=C/c2ccccc2)CC1 (stereo not given)	35*	1	0	17	20	12
O=C1N(c2ccccc2C(F)(F)F)O[C@]1(c1ccccc1)C1CCCCC1	·	·	0	-3	23	-2
ClCc1csc(-c2ccccc2Cl)n1	94*	0	-4	0	-3	-1
Cc1oc(-c2ccc3ccccc3c2)nc1CN(C)C(C)c1ccncn1 (stereo not given)	4	-3	-2	-9	16	29*
CC(C)CN1C2CCCC1CC(NC(=O)c1ccc([N+](=O)[O-])cc1)C2 (stereo not given)	4	-1	0	-7	5	-2
